From PubChem BioAssay
Rab9 promoter act – activates the Rab9 promoter. Huh7 Rab9 promoter-luciferase reporter, luminescence, 24 h. Potency, µM (top dose mostly 9.22 µM), inactives show at the highest dose activation, negative = inhibition, actives largely listed as activators. 320,000 tested, 2.8% active. AID 485297; further: % of control where 0% means no effect; nearly all actives have a fitted effect of over 60% in size
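Huh7 cells stably carrying Rab9 promoter–luciferase reporter, plated 1500 cells/well, compound added after 2 h and incubated 24 h at 37 °C; luciferase luminescence then read after 10 min with detection reagent.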
SMN2 splice up – SMN2 splice variant enhancement. Potency, µM (highest dose often 46.1 µM), without a hit: at the top dose activity change, positive = activation, most hits filed as activators. HEK293 SMN2-luciferase splicing reporter, luminescence, 30-36 h. 210,000 tested, 2.8% active. AID 1458; further: % of control where 0% means no effect; nearly all actives have a fitted effect of over 55% in size
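HEK293 cells carry an SMN2 minigene-luciferase reporter in which exon 7 inclusion puts luciferase in frame. Cells were seeded at 2000 cells/well, attached for 10-12 hours, then exposed to compounds for 30-36 hours at 37C before ONE-Glo luminescence.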
NPC1 promoter act – activates the NPC1 promoter. Huh7 NPC1 promoter luciferase reporter, 24 h. Potency, µM (top dose mostly 9.22 µM), for the others: top-dose activation, hits mostly activators. 320,000 tested, 2.4% active. AID 485313; further: % of control where 0% means no effect; nearly all actives have a fitted effect of over 60% in size
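NPC1 promoter–luciferase Huh7 cells; 24 h compound; luminescence.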
ELG1 genotox – induces genotoxicity in HEK293T cells with luciferase-tagged ELG1. HEK293T ELG1-luciferase reporter, luminescence, 16 h. 330,000 tested, 1.3% active. Potency, µM (top dose mostly 46 µM), for the others: top-dose activity change, positive = activation, hits mostly activators; further: % of control where 0% means no effect; nearly all actives have a fitted effect of over 60% in size
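Screening used a luciferase reporter fused to human ELG1 in HEK293T cells. Luminescence was read on a CCD plate imager after 16 hr exposure and 30 min ONE-Glo incubation.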
FLuc modulator – firefly luciferase modulation, counter-screen for miR-21 project; Potency, µM (highest dose often 57.5 µM), inactives show at the highest dose activity change, negative = inhibition, hits mostly inhibitors; 360,000 tested, 6.9% active; P08659; purified FLuc, Km substrates, luminescence inhibition; AID 588342;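 further: plate controls were vehicle for no effect and reference inhibitor for full effect; nearly all actives have a fitted effect of over 55% in size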
Target sequence (P08659 whole entry, looked up): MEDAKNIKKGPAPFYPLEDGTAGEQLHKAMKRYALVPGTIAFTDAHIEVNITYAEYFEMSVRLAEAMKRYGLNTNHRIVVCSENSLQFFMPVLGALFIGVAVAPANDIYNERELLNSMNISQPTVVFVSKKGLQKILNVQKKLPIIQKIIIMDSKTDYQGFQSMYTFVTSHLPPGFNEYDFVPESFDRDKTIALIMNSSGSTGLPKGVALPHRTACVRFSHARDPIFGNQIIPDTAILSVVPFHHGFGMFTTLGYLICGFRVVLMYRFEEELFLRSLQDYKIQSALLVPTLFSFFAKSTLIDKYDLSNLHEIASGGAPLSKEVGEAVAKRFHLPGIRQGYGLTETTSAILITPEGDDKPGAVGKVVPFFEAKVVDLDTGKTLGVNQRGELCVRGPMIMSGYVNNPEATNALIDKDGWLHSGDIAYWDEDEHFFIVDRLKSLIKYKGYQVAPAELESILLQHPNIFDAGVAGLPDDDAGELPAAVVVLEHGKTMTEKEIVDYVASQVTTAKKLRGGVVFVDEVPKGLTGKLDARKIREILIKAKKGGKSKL
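Purified P. pyralis luciferase (10nM final) with 10uM D-luciferin and 10uM ATP (Km levels) in 50mM Tris acetate pH 7.5, 10mM Mg acetate, 0.01% Tween-20, 0.05% BSA; qHTS 6-point titration, ~60 µM downward; luminescence read.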
ELG1 repair inh – blocks ELG1-dependent DNA repair in HEK293T cells; HEK293T ELG1-luciferase reporter, luminescence, 16 h; DNA damage induced by 5-fluorouridine; Potency, µM (top dose mostly 46.1 µM), for the others: at the top dose activity change, negative = inhibition, hits mostly inhibitors; 330,000 tested, 2.3% active; AID 504467; further: on the % scale 0 is the no-effect control and ±100 the full control effect; nearly all actives have a fitted effect of over 55% in size
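Luminescence from the luciferase reporter, measured 30 min after ONE-Glo reagent at room temperature, was the read-out. Beforehand, 2,000 cells per well were exposed for 16 hr at 37 °C to 5-fluorouridine together with compound or vehicle.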
* hit, by the source's call; ? = inconclusive; / = not tested or not shown; [ ] = another dose, or the depositor's remark. The list is not random: actives were taken first. Their share in the collection is about 9.3%. The call rests on the fitted dose curve; in most records, active means well fitted curve in the direction sought with a large enough effect; inconclusive means small, poorly fitted or top-dose-only effect, or another doubt; inactive means no such curve, though single readings can be large; an effect the other way counts as inactive or inconclusive. Potency means the concentration at half of the fitted maximal effect.

SMILES	Rab9 promoter act	SMN2 splice up	NPC1 promoter act	ELG1 genotox	FLuc modulator	ELG1 repair inh
CCOC(=O)c1cc(-c2ccc(F)cc2)nc2c1c(=O)[nH]c(=O)n2Cc1ccccc1	0%	/	-4%	?	0%	29%
COc1cccc(CNc2ccc3c(c2)nc(C)n3C)c1OC	?	/	?	?	24µM*	9%
COc1ccccc1CCn1c(=O)c(-c2cc(F)cc(F)c2)nc2cncnc21	/	-7%	/	/	/	/
COc1ccc2ccccc2c1/C=N/NC(=O)c1sc(N)c(C#N)c1C	11%	?	4%	4%	?	-6%
Cc1c(NS(=O)(=O)c2cc(C(=O)NCc3ccco3)cc(Cl)c2Cl)c(=O)n(-c2ccccc2)n1C	1%	/	-2%	-8%	10%	?
COc1cc(/C=C2\SC(c3ccc(C)cc3)=NC2=O)cc(OC)c1O	-18%	27%	-2%	3%	6.7µM*	-4%
COCCNC(=O)c1cc2c(s1)-c1ccc(Cl)cc1SC2	2.2µM*	/	2.5µM*	?	6µM*	?
NC(=O)NC(=O)C(Nc1ccc(N2CCCCC2)cc1)c1ccccc1 (stereo unspecified)	14%	/	17%	?	?	?
O=C(CSc1nnc(NC(=O)Cc2ccccc2)s1)NCC1CCCO1 (stereo unspecified)	-9%	-12%	-2%	-2%	-5%	5%
CC(=O)c1sc(NC(=O)C2CCCN2S(=O)(=O)c2ccccc2F)nc1C (stereo unspecified)	-3%	/	-3%	10%	0%	20%
O=C(NN1C(=O)/C(=C/c2cccs2)SC1=S)c1ccncc1	-3%	/	1%	-19%	-12%	4.1µM*
O=Nc1c(-c2c(O)[nH]c3cc(Br)ccc23)[nH]c2ccccc12	3.7µM*	16µM*	2.9µM*	?	9.5µM*	?
O=c1ccc2cc(S(=O)(=O)Nc3ccc(Br)cc3)ccc2o1	6%	/	0%	2%	1%	-4%
NC(=O)c1nsc(C(=O)N(Cc2ccco2)C(C(=O)NCc2ccccc2)c2ccc(O)cc2)c1N (stereo unspecified)	-3%	/	-3%	-13%	1%	?
CCOc1ccc(-c2nc(CSCC(=O)NC3CC3)c(C)o2)cc1	-24%	/	1%	0%	?	14%
Cc1ccccc1OCc1nc2c3c(ncn2n1)-c1ccccc1CC31CCCC1	0%	-32%	-6%	2%	0%	-10%
Cn1c(N)c(C(=O)COC(=O)CCCOc2ccc(Cl)cc2Cl)c(=O)n(C)c1=O	0%	3%	2%	0%	?	-1%
O=C(CCN1C(=O)/C(=C/C=C/c2ccccc2)SC1=S)Nc1nc2ccccc2s1	-2%	2%	-1%	18%	?	6%
COc1ccc(C(=O)N2CCC3(CC2)CN(C(=O)Nc2ccccc2)C3)cc1	/	-14%	/	/	/	/
Oc1ccc(Cl)cc1CNc1ccc(Br)cn1	1%	/	0%	?	19µM*	?
COc1ccc(NC(=S)N/C(=N/CS(=O)(=O)c2ccccc2)c2ccccc2)cc1	?	13%	2.8µM*	?	2.7µM*	?
CC(C)(C)n1[nH]c2c3c(ccc2c1=O)C(=O)c1ccccc1C3=O	0%	?	5%	-3%	-4%	-1%
O=c1c2sccc2nc(SCc2cc(=O)n3cc(Br)ccc3n2)n1Cc1ccccn1	4.5µM*	?	?	?	-1%	?
Cc1ccc(OCc2cc(C(=O)NC(C)Cc3cccnc3)no2)cc1C (stereo unspecified)	?	/	?	15%	13µM*	?
COc1ccc(C(=O)CC(=O)c2ccc(OC)cc2)cc1	15%	/	19%	6%	19µM*	?
SMILES	Rab9 promoter act	SMN2 splice up	NPC1 promoter act	ELG1 genotox	FLuc modulator	ELG1 repair inh
COc1ccc(C(=O)CSc2ccccc2C(=O)O)cc1	?	11µM*	2.2µM*	19%	9.5µM*	?
O=C(Nc1ccc(-c2nc3ncccc3o2)cc1)c1ccco1	1.6µM*	?	2.5µM*	?	8.5µM*	?
COc1ccc(CCNC(=O)c2n[nH]c3ccccc23)cc1	21%	24%	17%	0%	21µM*	14%
COc1ccc(Nc2nc(N)nc(CSCCO)n2)cc1	3%	13%	19%	?	?	?
Cc1cccc(-c2nc3c4ccccc4nc(NCc4ccccc4Cl)n3n2)c1	/	29%	/	/	?	/
C=C(C)Cn1c(C)cc(C)c(S(=O)(=O)c2cccc(C)c2)c1=O	-1%	-24%	-4%	-5%	1%	?
Cc1cc(Nc2ccccc2)n(C(=O)c2ccc(Cl)cc2)n1	8%	20%	17%	11%	11µM*	?
CCCN1CCC(NC(=O)C2CCN(C(C)=O)CC2)CC1	1%	/	-7%	1%	-1%	20%
COc1ccc(/C=N/NC(=O)c2ccoc2C)cc1O	24%	?	12%	?	?	?
O=C(CSc1ccccc1)Nc1ccc(-c2nc3ccccc3[nH]2)cc1	3.2µM*	8.9µM*	2.2µM*	?	?	?
COc1ccc(-c2coc3cc(O)ccc3c2=O)cc1O	?	/	?	13µM*	9.5µM*	?
O=[N+]([O-])c1ccc(N/N=C/c2cccc(O)c2O)cc1	1%	/	-3%	12µM*	17µM*	4%
Cc1c(C(=O)Nc2ccc(N3CCOCC3)cc2)oc2ccccc12	4.5µM*	29%	4µM*	8%	1.9µM*	?
O=C(/C=C/c1ccc2c(c1)S(=O)(=O)N(Cc1ccccc1)[C@H]2CC(=O)N1CCOCC1)N1CCOCC1	/	/	/	1%	/	14%
COc1ccc(C(=O)Nc2ccncc2)c(OC)c1	-7%	/	4%	5%	?	?
NC(=O)[C@H]1CC2(CC(c3cccc(NC(=O)COc4ccc(Cl)cc4)c3)=NO2)CN1C(=O)[C@H]1CCC(=O)N1 (stereo partly specified)	-8%	/	-1%	2%	12µM*	8%
COc1ccc(-c2nnc(SC(C)C(=O)NNC(=O)c3ccc(C)cc3)o2)cc1 (stereo unspecified)	14%	-27%	3%	2%	-19%	30%
COC(=O)c1ccc(NC(=O)c2ccc(OC(C)=O)c(OC)c2)cc1	?	?	?	?	11µM*	?
COC(=O)c1ccccc1NC(=O)Cc1noc2ccc(C)cc12	/	/	/	/	-11%	/
COc1ccccc1N1CCN(C(=O)c2cnc(N3CCCCC3)c3ccccc23)CC1	/	/	/	/	-15%	/
Cc1ccc(C(=O)Nc2ccc(Cl)c(-c3nc4ncccc4o3)c2)c(C)c1	/	?	/	/	2.7µM*	/
CC(C)(C)OC(=O)N/N=C\C=C\c1ccc2c(c1)OCO2	1.6µM*	-15%[1.84 µM]	4µM*	?	7.6µM*	?
Clc1ccc2nc(N3CCCCC3)[nH]c2c1	1.4µM*	14µM*	1.6µM*	2.1µM*	4.8µM*	?
COc1ccc(C(=O)N2CCN(c3ccccc3OC)CC2)cc1	2%	14%	-6%	-3%	5%	-2%
Cc1[nH]c2ccccc2c1C(=O)C(=O)NCc1ccco1	-10%	6%	2%	-3%	-3%	?
